Source: PubChem BioAssay
A selection: hits, their analogues and other compounds. The true share with any hit is near 2.3%.
IL-2 act: qHTS of IL-2 Activators; activation, % (series mostly up to about 46 µM); IL-2 activation reporter assay, cell-based qHTS; stimulated with anti-CD3/CD4/CD28 beads; in transgenic mouse T cells; 0.065% of 360,000 active; in the data active means activation above about 50%; inconclusive means mostly about 30% to 49%; further: 0% is about no effect
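EGFP and DsRed fluorescence is measured by plate cytometry in unstimulated transgenic mouse T cells exposed to compound for 60 minutes, then stimulated 18 hours at 37 degrees C with anti-CD3/anti-CD4 beads plus anti-CD28.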
Nrf2 block: Nrf2 qHTS screen for inhibitors; A549 ARE-Fluc reporter, luciferase luminescence, 18-24 h; Potency, µM (top dose mostly 46 µM), for the others: top-dose activity change, negative = inhibition, actives largely listed as inhibitors; 2.1% of 360,000 active; further: potency means the concentration at half of the fitted maximal effect; on the % scale 0 is the no-effect control and ±100 the full control effect; nearly all actives have a fitted effect of over 60% in size
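Nrf2 activity is the BugLite luminescence, read 15 min after reagent at room temperature, following CellTiter-Fluor cytotoxicity readout (30 min, 37C). Compound titrations were applied for 18-24 h to 5000 A549 ARE_Fluc cells/well in 5% FBS OPTI-MEM.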
Nrf2 activator: qHTS of Nrf2 Activators. AREc32 ARE-luciferase reporter (MCF7-derived line), luminescence, 24 h. Potency, µM (series often up to 46.1 µM), inactives show top-dose activation, hits mostly activators. 0.31% of 410,000 active. AID 624171, 2012; further: potency means the concentration at half of the fitted maximal effect; % of control where 0% means no effect; nearly all actives have a fitted effect of over 65% in size
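For detection, Steady-Glo was added and plates sat 30 min at RT; before that, AREc32_Fluc cells grown overnight in OPTI-MEM/5% FBS had been treated with 23 nL compound for 24 hr at 37 deg C.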
A549 viability: Nrf2 qHTS screen for inhibitors: counterscreen for cytotoxicity. A549 ARE-Fluc cells, CellTiter-Fluor viability, 18-24 h. Potency, µM (series often up to 46 µM), without a hit: at the highest dose activity change, negative = cytotoxicity, most hits filed as inhibitors. 0.16% of 390,000 active; further: potency means the concentration at half of the fitted maximal effect; on the % scale 0 is the no-effect control and ±100 the full control effect
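A549 ARE_Fluc cells in 5% FBS OPTI-MEM were exposed to compounds in concentration-response for 18-24 h at 37 deg C. Viability was read by CellTiter-Fluor fluorescence (Ex 405/Em 525) after 30 min, before the luciferase read.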
* marks the source's active call; other numbers are inactive results; u = inconclusive; x = no result given; ! = repeats disagree; [ ] = remark or other dose. Unless noted, the call rests on the fitted dose curve; in most records, active means well fitted curve in the direction sought with a large enough effect; inconclusive means small, poorly fitted or top-dose-only effect, or another doubt; inactive means no such curve, though single readings can be large; an effect the other way counts as inactive or inconclusive.

SMILES | IL-2 act | Nrf2 block | Nrf2 activator | A549 viability
CN(C)c1ccc(C(CNC(=O)c2ccccc2F)N2CCc3ccccc32)cc1 (stereo not given) | x | x | 9.1% | 0.2%
Cc1ccn2c(-c3csc(NCc4ccccc4)n3)c(C)nc2c1 | -1.0 | 25.9µM* | 5.6% | u
CCOC(=O)c1nc(N2CCN(C(=O)OCC)CC2)c2c3c(sc2n1)CCCC3 | -1.7 | 25.9µM* | 0.7% | -6.8%
CC1CCCCN1S(=O)(=O)c1ccc(C(=O)Nc2nnc(-c3ccco3)o2)cc1 (stereo not given) | 11.1 | 20.6µM* | -0.4% | u
C=CC[n+]1ccc2ccccc2c1C | -0.9 | 1.0% | 0.3% | 1.4%
Cc1ccc(S(=O)(=O)N2[C@@H](c3ccc(Br)cc3)C(C(=O)O)=CC[C@H]2c2ccc(Cl)c(Cl)c2)cc1 | 0.3 | 25.9µM* | 0.0% | -16.1%
CCOC(=O)/C(=N\Nc1ccc(Cl)cc1)c1csc(Nc2ccccc2)n1 | 1.4 | 16.4µM* | 4.4% | u
CCOc1cc(C2CC(=O)Nc3c2c(=O)nc(SCc2cccc(Cl)c2)n3C)ccc1O (stereo not given) | x | 6.4% | 1.0% | 0.9%
Cc1ccc2c(C)nc(N/C(N)=N/S(=O)(=O)c3ccccc3)nc2c1 | -0.9 | 2.9% | 3.0% | 4.1%
Cc1cc(C)nc(SCC(=O)NCC2COc3ccccc3O2)n1 (stereo not given) | 1.0 | 16.9% | 0.0% | 0.9%
Cc1cc(S(=O)(=O)Nc2cc3c(cc2N2CCOCC2)n(C)c(=O)c(=O)n3C)ccc1F | x | -17.5% | -0.3% | -1.8%
O=C(N/N=C\c1ccc([N+](=O)[O-])s1)c1cncc(Br)c1 | -4.2 | 16.4µM* | -0.5% | 23.1µM*
CCc1c(C)nc2ncnn2c1N1CCC(C(=O)Nc2ccc(C)cc2)CC1 | -3.3 | 13µM* | 3.4% | -1.4%[1.84 µM]
O=C(c1ccc(N2CCN(C(=O)c3ccccc3Br)CC2)cc1)c1cccc(F)c1 | -3.3 | 20.6µM* | 0.3% | -22.4%
CCN(CC)Cc1c(NC(=O)c2ccccc2)sc(C)c1C | -0.2 | 20.5% | 11.2µM* | 12.0%
CC1=C(C(=O)OCc2ccc3c(c2)OCO3)C(c2ccc(Cl)cc2)NC(=O)N1 (stereo not given) | -1.7 | 7.31µM* | -0.3% | u
O=C(Cn1c(=O)c2cccn2c2ccc(F)cc21)NCc1cccc(Cl)c1 | x | 10.9% | 0.3% | -3.6%
Cc1ccc(OCC(=O)Nc2cccc(C(=O)OCc3cc(=O)n4nc(C)sc4n3)c2)cc1 | x | x | 0.5% | -0.1%
Cc1cc(Cl)ccc1NS(=O)(=O)c1ccc2c(c1)CC(C)N2C(=O)C1CCC1 (stereo not given) | x | 20.6µM* | 2.0% | -2.5%
CCCCCc1nc(N)c(C#N)c(-c2ccco2)c1CCCC | 3.7 | -8.4% | 4.8% | 3.2%
Cc1csc2nc(COc3cccc(NC(=O)c4ccccc4F)c3)cc(=O)n12 | x | -7.7% | -0.1% | -1.5%
Cc1ccc2oc3c(c(=O)c2c1)C(c1ccc(F)cc1)N(Cc1ccc2c(c1)OCO2)C3=O (stereo not given) | x | 11.3% | -0.2% | 1.9%
CCOC(=O)c1ccc(N2CCN(c3cc(C)ccc3C)CC2)c(NC(=O)Nc2ccc(Cl)cc2)c1 | x | x | -0.3% | -11.2%
COc1ccc(-c2cc3ccccc3nc2N)cc1OC | -0.4 | 16.4µM* | 2.0% | -1.2%
COc1ccc(-c2csc(NC(=O)Cc3cc(OC)c(OC)c(OC)c3)n2)cc1OC | -1.1 | 20.6µM* | 3.6% | u
SMILES | IL-2 act | Nrf2 block | Nrf2 activator | A549 viability
COc1cc(NC(=O)N2CCC(CN3CCCCCC3)CC2)cc(OC)c1OC | x | u | -0.3% | -1.4%
COC(=O)c1cnc(N2CCN(c3ccc(F)cc3)CC2)c2ccccc12 | x | x | -0.8% | -16.4%
Cc1ccc(NS(=O)(=O)c2ccc3c(c2)C(Cl)(Cl)C(=O)N3)cc1C | x | 8.5% | x | 0.7%
O=c1cc(NCc2ccco2)c2ccccc2o1 | 0.2 | -16.8% | 12.6µM* | -2.8%
COc1ccc(-c2cn3ccccc3n2)cc1OC | -2.0 | u | 11.2µM* | 2.8%
Cn1nnnc1Sc1ncnc2scc(-c3cccc(N)c3)c12 | x | 4.5% | x | -1.1%
OCC1OC(n2cnc3c(NCc4ccccc4O)ncnc32)C(O)C1O (stereo not given) | -7.6 | 18.4µM* | u | -15.4%
CCN(Cc1ccccc1)C(=O)c1cccc(S(=O)(=O)N2CCN(c3ccc(F)cc3)CC2)c1 | -4.7 | 14.6µM* | 0.0% | -16.2%
CCOc1ccc(CCNC(=O)CN2N=C(c3ccccc3)CCC2=O)cc1OCC | x | x | 2.3% | 8.7%
CCOc1cc2[nH]c(=O)n(CCC(=O)N3CCN(c4cccc(Cl)c4)CC3)c(=O)c2cc1OCC | x | x | -1.1% | 6.7%
NC(=O)c1c(NC(=O)C2COc3ccccc3O2)sc2c1CCN(Cc1ccccc1)C2 (stereo not given) | 400.7* | -0.3% | 0.4% | 0.6%
Cc1cc(NC(=O)C2CCCN(S(=O)(=O)c3cn(C)cn3)C2)ccc1Br (stereo not given) | x | x | 0.6% | -2.0%
CN1CCN(c2oc(-c3ccc(OCc4ccc(Cl)cc4)cc3)nc2C#N)CC1 | x | u | x | 0.3%
Cc1cc(C)cc(NC(=O)Nc2ccc3ccccc3n2)c1 | 2.1 | -6.7% | -0.1% | -8.0%
Cc1ccc(-n2nc3c(=O)n(C(C)C(=O)NCCC4=CCCCC4)nc(C)c3c2C)cc1 (stereo not given) | -1.0 | 20.6µM* | 0.6% | -16.2%
C=CCc1cccc(CNc2cnc3ccccc3c2)c1O | -1.1 | 23.1µM* | 11.7% | 2.8%
Cc1cccc(OCCSc2nc3ccccc3n2CC(=O)N2CCOCC2)c1 | x | 5.7% | 0.4% | 0.3%
Cc1ccc(NS(=O)(=O)c2cc(NC(=O)c3ccc4c(c3)NC(=O)CS4)ccc2C)c(C)c1 | 1.0 | 18.4µM* | 3.3% | u
COc1ccc(-c2csc(N3CCN(c4cc(C)nc5ccccc45)CC3)n2)cc1OC | 0.8 | 13µM* | -1.5% | 20.6µM*
Cc1nnsc1C(=O)NC1CCCc2c1cnn2-c1ccccc1F (stereo not given) | -4.1 | 2.06µM* | 1.9% | -15.5%
Cc1ccc(NC(=O)c2sc3ncn(Cc4cccc(F)c4)c(=O)c3c2C)c(Br)c1 | x | x | 0.4% | -1.1%
Cn1nnnc1Sc1ncnc2scc(-c3cccc(S(C)(=O)=O)c3)c12 | -0.7 | 8.2µM* | -1.6% | u
CCOc1ccc(CCNC(=O)c2cc3c(-c4ccccc4F)nn(C)c3s2)cc1OCC | x | 18.4µM* | 0.6% | -7.4%
CC(=O)Nc1ccc(N=Nc2ccccc2)cc1[N+](=O)[O-] | 1.0 | u | 7.94µM* | 0.1%
Cc1cccc(CCNC(=O)c2nc(-c3ccc(Cl)cc3)n3c2CCCCC3)c1 | x | u | 0.3% | -14.7%
SMILES | IL-2 act | Nrf2 block | Nrf2 activator | A549 viability
O=C(N/N=C/c1ccc([N+](=O)[O-])s1)c1ccccc1 | -1.4 | 23.1µM* | -1.7% | u
COc1ccc(-c2cn(-c3ccc(C)cc3)c(S(=O)(=O)CC(=O)Nc3ccccc3)n2)cc1 | x | -61.5%[9.27 µM] | 3.5% | u
O=C(NNC(=O)C12CC3CC(CC(C3)C1)C2)c1ccccn1 | -4.7 | 20.6µM* | u | u
COC(=O)C1=C(C)N(c2ccc(C)c(C)c2)/C(=C/c2ccco2)C1=O | 71.3* | -3.6% | 0.1% | u
O=C1C=CC(=O)N1Cc1ccccc1 | -0.7 | 16.4µM* | 7.9% | u
Cc1ccc(CCNC(=O)CCn2nc(-c3ccc(C)cc3)ccc2=O)cc1 | x | x | 4.8% | 2.8%
